# Source: PubChem BioAssay (EPA / NIEHS)
# Records with an inconclusive call do not appear. The source made the active and inactive calls. How the source made its calls, unless noted: active means hit-call score of the fitted dose curve at least 0.9, where 1 is the maximum; inconclusive means response in the unintended direction; inactive means score below 0.9.
# Experiments:
# [1] = target: Peroxisome proliferator-activated receptor gamma (Homo sapiens) (UniProt P37231); assay: OT_PPARg_PPARgSRC1_0480: Odyssey Thera (OT) 8-hour Protein-Complementation Assay for Peroxisome Proliferator-activated Receptor Gamma / SRC-1 Co-activator (AID 2283387)
# Sequence of Peroxisome proliferator-activated receptor gamma (Homo sapiens) (P37231 whole entry, looked up, the tested form may be a part): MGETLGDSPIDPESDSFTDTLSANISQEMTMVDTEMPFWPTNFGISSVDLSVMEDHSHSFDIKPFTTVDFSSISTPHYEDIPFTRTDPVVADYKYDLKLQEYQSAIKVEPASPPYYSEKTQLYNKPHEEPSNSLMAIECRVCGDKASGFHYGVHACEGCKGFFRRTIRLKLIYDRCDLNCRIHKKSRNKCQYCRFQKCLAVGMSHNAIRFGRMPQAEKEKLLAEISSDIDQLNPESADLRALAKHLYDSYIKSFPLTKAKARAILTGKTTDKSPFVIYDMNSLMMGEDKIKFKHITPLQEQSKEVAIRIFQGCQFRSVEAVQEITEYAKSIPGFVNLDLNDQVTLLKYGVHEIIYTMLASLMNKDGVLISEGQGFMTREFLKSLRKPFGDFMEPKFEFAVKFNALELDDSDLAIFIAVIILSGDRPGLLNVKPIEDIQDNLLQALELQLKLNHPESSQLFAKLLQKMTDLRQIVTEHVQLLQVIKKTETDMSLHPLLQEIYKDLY
# Method in brief: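 Protein-fragment complementation of split Venus YFP reports PPARg/SRC-1 interaction in HEK293T (transfected 48 h before treatment), exposed 8 h. Readout: N/C fluorescence ratio at 488 nm from imaging, Draq5 for segmentation, positive fit relative to DMSO.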
# [2] = target: Peroxisome proliferator-activated receptor gamma (Homo sapiens) (UniProt P37231); assay: OT_PPARg_PPARgSRC1_1440: Odyssey Thera (OT) 24-hour Protein-Complementation Assay for Peroxisome Proliferator-activated Receptor Gamma/ SRC-1 Co-activator (AID 2283388)
# Method in brief: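 HEK293T transiently transfected with PPARg/SRC-1 split-Venus YFP fusions 48 h before dosing, then treated 24 h at 37C. Fixed cells imaged; nuclear/cytoplasmic 488 nm fluorescence ratio, gain of signal versus DMSO.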
# [3] = CEETOX_H295R_11DCORT: CeeTox H295R High-throughput Steroidogenesis Assay for 11-Deoxycortisol (11DCORT) (AID 2283432; active means hit-call score of the fitted dose curve at least 0.9, where 1 is the maximum; inactive means score below 0.9;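 on AC50: 11-deoxycortisol secreted into the medium measured by LC-MS/MS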); conditions: actives raise or lower the signal
# Method in brief: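 Human adrenal H295R cells were prestimulated with 10 uM forskolin for 48 h, then exposed to test chemical (0.1% DMSO final) for 48 h. Medium 11-deoxycortisol was quantified by MTBE extraction and HPLC-MS/MS; bidirectional fitting relative to DMSO.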
# [4] = CEETOX_H295R_OHPREG: CeeTox H295R High-throughput Steroidogenesis Assay for OH-Pregnenolone (OHPREG) (AID 2283434; active means hit-call score of the fitted dose curve at least 0.9, where 1 is the maximum; inactive means score below 0.9); conditions: actives raise or lower the signal
# Method in brief: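 H295R, 10 uM forskolin pre-stim 48 h; test chemical 48 h, 0.1% DMSO final. MTBE extraction, reverse-phase C18 HPLC-ESI+ MS/MS of medium. Gain/loss vs DMSO; viability by MTT in same wells.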
# [5] = CEETOX_H295R_OHPROG: CeeTox H295R High-throughput Steroidogenesis Assay for OH-Progesterone (OHPROG) (AID 2283435; active means hit-call score of the fitted dose curve at least 0.9, where 1 is the maximum; inactive means score below 0.9;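 on AC50: 17alpha-hydroxyprogesterone secreted into medium measured by HPLC-MS/MS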); conditions: actives raise or lower the signal
# Method in brief: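 Steps: seed H295R cells and adhere overnight; stimulate with 10 uM forskolin for 48 h; replace with chemical-containing medium (0.1% DMSO) for 48 h; extract medium with MTBE; quantify 17alpha-hydroxyprogesterone by reverse-phase C18 HPLC-MS/MS against a 7-point curve.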
# [6] = CEETOX_H295R_ANDR: CeeTox H295R High-throughput Steroidogenesis Assay for Androstenedione (ANDR) (AID 2283436; active means hit-call score of the fitted dose curve at least 0.9, where 1 is the maximum; inactive means score below 0.9); conditions: actives raise or lower the signal
# Method in brief: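 48 h chemical exposure, H295R cells, DMEM/F12 + ITS+ and Nu-Serum. Medium androstenedione: MTBE extraction, C18 reverse-phase HPLC, ESI+ MS/MS. Fit bidirectional vs DMSO; MTT viability in same wells.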
# [7] = CEETOX_H295R_CORTIC: CeeTox H295R High-throughput Steroidogenesis Assay for Corticosterone (CORTIC) (AID 2283437; active means hit-call score of the fitted dose curve at least 0.9, where 1 is the maximum; inactive means score below 0.9;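 further: corticosterone secreted into medium quantified by mass spectrometry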); conditions: actives raise or lower the signal
# Method in brief: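 48 h forskolin (10 uM) prestim, then 48 h chemical exposure, final DMSO 0.1%. Readout: corticosterone in medium by LC-MS/MS after MTBE extraction. Gain/loss fit vs DMSO; MTT viability in same wells.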
# [8] = CEETOX_H295R_CORTISOL: CeeTox H295R High-throughput Steroidogenesis Assay for Cortisol (AID 2283438; active means hit-call score of the fitted dose curve at least 0.9, where 1 is the maximum; inactive means score below 0.9;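 further: cortisol secreted into medium quantified by LC-MS/MS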); conditions: actives raise or lower the signal
# Method in brief: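 Cortisol synthesis by H295R cells is measured 48 h after chemical dosing, following a 48 h stimulation with 10 uM forskolin. Hormone is extracted and quantified by HPLC-MS/MS, and activity is fitted bidirectionally against the DMSO control.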
# [9] = target: Retinoic acid receptor RXR-alpha (Homo sapiens) (UniProt P19793); assay: OT_NURR1_NURR1RXRa_0480: Odyssey Thera (OT) 8-hour HEK293T Protein Complementation Assay for Nurr1/retinoid X receptor (RXR) (AID 2283385)
# Sequence of Retinoic acid receptor RXR-alpha (Homo sapiens) (P19793 whole entry, looked up, the tested form may be a part): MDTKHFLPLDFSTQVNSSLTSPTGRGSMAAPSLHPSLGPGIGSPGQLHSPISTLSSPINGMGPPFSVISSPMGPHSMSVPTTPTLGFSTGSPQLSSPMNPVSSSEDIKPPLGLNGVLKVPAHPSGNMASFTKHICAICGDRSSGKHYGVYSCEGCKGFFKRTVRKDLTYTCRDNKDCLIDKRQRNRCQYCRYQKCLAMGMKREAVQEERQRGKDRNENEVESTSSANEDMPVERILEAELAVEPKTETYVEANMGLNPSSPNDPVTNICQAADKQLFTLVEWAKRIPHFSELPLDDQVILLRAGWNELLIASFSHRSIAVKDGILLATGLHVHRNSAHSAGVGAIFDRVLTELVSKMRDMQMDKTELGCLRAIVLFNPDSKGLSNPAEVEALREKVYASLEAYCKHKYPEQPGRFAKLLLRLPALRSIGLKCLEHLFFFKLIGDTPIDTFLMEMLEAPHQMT
# Method in brief: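 Interaction of bait and prey reconstitutes a functional reporter, whose fluorescence was measured in HEK293T cells dosed with compound for 8 hours. Signal gain relative to DMSO defined the single endpoint.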
# [10] = target: Retinoic acid receptor RXR-alpha (Homo sapiens) (UniProt P19793); assay: OT_NURR1_NURR1RXRa_1440: Odyssey Thera (OT) 24-hour HEK293T Protein Complementation Assay for Nurr1/retinoid X receptor (RXR) (AID 2283386)
# Method in brief: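 Steps: fragment-tagged Nurr1 and RXRα expressed in HEK293T; compounds added; after 24 h, complemented reporter quantified by fluorescence intensity; signal increase over DMSO fitted as the single endpoint.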
smiles,measurement,setting,value
Cc1cccc(O)c1C,outcome,[1],inactive
same,outcome,[2],inactive
CCN(CC)C(=S)SSC(=S)N(CC)CC,outcome,[1],inactive
same,outcome,[2],inactive
same,outcome,[3],inactive
same,outcome,[4],inactive
same,outcome,[5],inactive
same,outcome,[6],inactive
same,outcome,[7],inactive
same,outcome,[8],inactive
NNC(=O)c1ccncc1,outcome,[9],inactive
same,outcome,[10],inactive
same,outcome,[1],inactive
same,outcome,[2],inactive
CCCOc1ccc(S(=O)(=O)N2CCN(CC)CC2)cc1-c1nc2c(CC)n(Cc3ccccn3)nc2c(=O)[nH]1,outcome,[9],inactive
same,outcome,[1],inactive
same,outcome,[2],inactive
same,outcome,[3],inactive
same,outcome,[4],inactive
same,outcome,[5],inactive
same,outcome,[7],inactive
same,outcome,[8],inactive
CNC(C)=O,outcome,[9],inactive
same,outcome,[10],inactive
same,outcome,[1],inactive
same,outcome,[2],inactive
OCCOCCOCCO,outcome,[9],inactive
same,outcome,[10],inactive
same,outcome,[1],inactive
same,outcome,[2],inactive
OCc1c[nH]c2ccccc12,outcome,[4],inactive
same,AC50,[5],15.8 µM (active)
same,outcome,[6],inactive
CCCCC(CC)C(=O)OCCOCCOCCOC(=O)C(CC)CCCC (centres undefined),outcome,[9],inactive
same,outcome,[10],inactive
same,outcome,[1],inactive
same,outcome,[2],inactive
same,outcome,[3],inactive
same,outcome,[4],inactive
same,outcome,[5],inactive
same,outcome,[6],inactive
same,outcome,[7],inactive
same,outcome,[8],inactive
CCCCCCOC(=O)CC(CC(=O)OCCCCCC)(OC(=O)CCC)C(=O)OCCCCCC,outcome,[9],inactive
same,outcome,[1],inactive
same,outcome,[2],inactive
C=CCc1cc(S(=O)(=O)c2ccc(O)c(CC=C)c2)ccc1O,outcome,[1],inactive
same,outcome,[2],inactive
same,AC50,[3],6.4 µM (active)
same,AC50,[4],12.4 µM (active)
same,AC50,[5],0.165 µM (active)
same,outcome,[6],inactive
same,AC50,[7],0.0971 µM (active)
same,AC50,[8],5.57 µM (active)
OC(CCl)CCl,outcome,[9],inactive
same,outcome,[10],inactive
same,outcome,[1],inactive
same,outcome,[2],inactive
CCCCCCCCN(C)C,outcome,[9],inactive
same,outcome,[10],inactive
same,outcome,[1],inactive
same,outcome,[2],inactive
same,outcome,[3],inactive
same,outcome,[4],inactive
same,outcome,[5],inactive
same,outcome,[7],inactive
same,outcome,[8],inactive
OCC(CO)(CO)CO,outcome,[10],inactive
same,outcome,[1],inactive
same,outcome,[2],inactive
CC(C)C(=O)Nc1ccc([N+](=O)[O-])c(C(F)(F)F)c1,outcome,[9],inactive
same,outcome,[1],inactive
same,outcome,[2],inactive
CCCc1ccccc1,outcome,[9],inactive
same,outcome,[10],inactive
same,outcome,[1],inactive
same,outcome,[2],inactive
OCc1ccccc1,outcome,[9],inactive
same,outcome,[10],inactive
same,outcome,[1],inactive
same,outcome,[2],inactive
Cc1nc(-c2ccccn2)ncc1C(=O)Nn1cc(C)c2cc(F)ccc21,outcome,[10],inactive
same,outcome,[1],inactive
same,outcome,[2],inactive
Nc1ccn([C@@H]2O[C@H](CO)[C@@H](O)[C@@H]2O)c(=O)n1,outcome,[9],inactive
same,outcome,[10],inactive
same,outcome,[1],inactive
same,outcome,[2],inactive
same,outcome,[3],inactive
same,outcome,[4],inactive
same,outcome,[5],inactive
same,outcome,[7],inactive
same,outcome,[8],inactive
C=CN1CCCC1=O,outcome,[9],inactive
same,outcome,[10],inactive
same,outcome,[1],inactive
same,outcome,[2],inactive
O=C(O)CO,outcome,[10],inactive
same,outcome,[1],inactive
same,outcome,[2],inactive
COCc1nnc(-c2ccc[n+]([O-])c2)n1-c1c(Cl)c(Cl)cc2[nH]c(=O)c(=O)[nH]c12,outcome,[9],inactive
same,outcome,[10],inactive
same,outcome,[1],inactive
same,outcome,[2],inactive
O=C(NO)C1(NS(=O)(=O)c2ccc(Oc3ccc(F)cc3)cc2)CCOCC1,outcome,[9],inactive
same,outcome,[1],inactive
same,outcome,[2],inactive
OC(Cn1cncn1)(Cn1cncn1)c1ccc(F)cc1F,outcome,[9],inactive
same,outcome,[10],inactive
same,outcome,[1],inactive
same,outcome,[2],inactive
OC[C@H]1O[C@@H]2O[C@H]3[C@H](O)[C@@H](O)[C@@H](O[C@H]4[C@H](O)[C@@H](O)[C@@H](O[C@H]5[C@H](O)[C@@H](O)[C@@H](O[C@H]6[C@H](O)[C@@H](O)[C@@H](O[C@H]7[C@H](O)[C@@H](O)[C@@H](O[C@H]1[C@H](O)[C@H]2O)O[C@@H]7CO)O[C@@H]6CO)O[C@@H]5CO)O[C@@H]4CO)O[C@@H]3CO,outcome,[9],inactive
same,outcome,[10],inactive
same,outcome,[1],inactive
same,outcome,[2],inactive
C[C@@H](Oc1ccc(CNC(=O)c2cccnc2Oc2ccc3c(c2)OCO3)c(F)c1)C(=O)O,outcome,[9],inactive
same,outcome,[10],inactive
same,outcome,[1],inactive
same,outcome,[2],inactive
same,outcome,[3],inactive
same,outcome,[4],inactive
same,outcome,[5],inactive
same,outcome,[7],inactive
same,outcome,[8],inactive
NC(=O)N1c2ccccc2C=Cc2ccccc21,outcome,[10],inactive
same,outcome,[1],inactive
same,outcome,[2],inactive
CCOc1ccc2[nH]cc(C(=O)NCc3ccccc3)c(=O)c2n1,outcome,[10],inactive
same,outcome,[1],inactive
same,outcome,[2],inactive
same,outcome,[4],inactive
same,AC50,[5],68.1 µM (active)
CC(C)c1nnc2ccc(-c3ocnc3-c3cc(F)ccc3F)cn12,outcome,[9],inactive
same,outcome,[10],inactive
same,outcome,[1],inactive
same,outcome,[2],inactive
same,outcome,[3],inactive
same,outcome,[4],inactive
same,outcome,[5],inactive
same,outcome,[7],inactive
same,outcome,[8],inactive
O=C1CN(N=Cc2ccc([N+](=O)[O-])o2)C(=O)N1,outcome,[1],inactive
same,outcome,[2],inactive
CCCCCCCCCC,outcome,[9],inactive
same,outcome,[10],inactive
same,outcome,[1],inactive
same,outcome,[2],inactive
CCCCCCCC1CCC(=O)O1 (centres undefined),outcome,[9],inactive
same,outcome,[1],inactive
same,outcome,[2],inactive
same,outcome,[4],inactive
same,outcome,[5],inactive
Cn1c(=O)c2[nH]cnc2n(C)c1=O,outcome,[9],inactive
same,outcome,[10],inactive
same,outcome,[1],inactive
same,outcome,[2],inactive
O=C(O)c1cccc(C(=O)O)c1,outcome,[1],inactive
same,outcome,[2],inactive
CC[C@H](C)C(=O)O[C@H]1C[C@H](O)C=C2C=C[C@H](C)[C@H](CC[C@@H](O)C[C@@H](O)CC(=O)O)[C@H]21,outcome,[9],inactive
same,outcome,[10],inactive
same,outcome,[1],inactive
same,outcome,[2],inactive
same,AC50,[3],5.33 µM (active)
same,AC50,[4],1.06 µM (active)
same,AC50,[5],5.55 µM (active)
same,AC50,[7],6.77 µM (active)
same,outcome,[8],inactive
CCc1ccc(O)c(C(C)(C)C)c1,outcome,[1],inactive
same,outcome,[2],inactive
